# Entries with a potency or affinity are not part of this list. Activity calls are given as the source filed them.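 Rule for the calls: active = every repeat run showing a signal drop whose fitted half-maximal concentration is at most twice the top tested concentration; inconclusive = repeat runs disagree, or flat partial drop, or poor fit; inactive = the rest.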
# Test: HEK293T cytotoxicity, dose response, cytotoxicity control for miR-122 modulator project, cell-based, activator set, cherry-pick (AID 720690)
# Settings: HEK293T viability, CellTiter-Glo luminescence, 48 h; series mostly up to 26 µM
row,Structure (SMILES),outcome
1,CC(C)C#Cc1ccc2c(c1)O[C@H](CN(C)C(=O)c1ccncc1)[C@@H](C)CN([C@@H](C)CO)S2(=O)=O,inactive
2,CN1C(=O)c2cc(NC(=O)c3ccno3)ccc2OC[C@H]2O[C@@H](CC(=O)NCC3CC3)CC[C@@H]21,inactive
3,CC(=O)N1[C@@H](CO)[C@@H](c2ccccc2)[C@@H]1CNC(=O)CN1CCOCC1,inactive
4,CNC(=O)C[C@H]1CC[C@@H]2[C@H](COc3ccc(NC(=O)c4ccc(OC)cc4)cc3C(=O)N2C)O1,inactive
5,CNC(=O)C[C@H]1CC[C@@H]2[C@H](COc3ccc(NC(=O)NC(C)C)cc3C(=O)N2C)O1,inactive
6,Oc1ccc(-c2nc(-c3ccc(O)c(O)c3)cs2)cc1,inactive
7,C[C@H](CO)N1C[C@H](C)[C@@H](CN(C)CC2CCCCC2)Oc2c(NS(=O)(=O)c3cccs3)cccc2C1=O,inactive
8,CCCC(=O)Nc1ccc2c(c1)C(=O)N(C)[C@@H]1CC[C@H](CC(=O)NCCN3CCCCC3)O[C@H]1CO2,inactive
9,C[C@H](CO)N1C[C@H](C)[C@H](CN(C)C(=O)Nc2ccc3c(c2)OCO3)Oc2ncc(-c3cccc(C(F)(F)F)c3)cc2C1=O,inactive
10,CCS(=O)(=O)Nc1ccc2c(c1)C(=O)N(C)[C@H]1CC[C@H](CC(=O)NCCCN3CCOCC3)O[C@H]1CO2,inactive
11,Cc1ccc(-n2ncc(C(=O)Nc3cc(Cl)ccc3C)c2C2CCNCC2)cc1C,inactive
12,C[C@H](CO)N1C[C@H](C)[C@@H](CN(C)Cc2ccc(Oc3ccccc3)cc2)Oc2ncc(-c3cncnc3)cc2C1=O,inactive

# Reference: PubChem BioAssay AID720690 (Broad Institute, 2013)
